Assay outcomes deposited in PubChem BioAssay by National Center for Advancing Translational Sciences (NCATS).
An excerpt weighted towards active compounds, which were near 1.4% of everything screened.
AMA1-RON2 inh: qHTS for Inhibitors of AMA1-RON; Towards Development of Antimalarial Drug Lead: Primary Screen; Plasmodium falciparum AMA1 (3D7) - RON2 peptide interaction; AlphaScreen AMA1-biotinylated RON2 peptide binding; Potency, µM (doses to about 58.2 µM), without a hit: at the top dose activity change, negative = inhibition, hits mostly inhibitors; 0.2% of 360,000 active; AID 720542, 2013;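 also: 0% = vehicle wells and -100% = peptide control; nearly all actives have a fitted effect of over 45% in size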
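AMA1 (3D7) with his tag at 25 nM final met compounds first, then biotinylated RON2 peptide at 25 nM; detection used donor plus acceptor beads, 10 µg/mL apiece, read by AlphaScreen after 30 min at room temperature.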
Vaccinia mCherry: qHTS for Stage-Specific Inhibitors of Vaccinia Orthopoxvirus: mCherry Reporter Primary qHTS; Vaccinia virus mCherry reporter infection, fluorescence; Potency, µM (top dose mostly 36.5 µM), inactives show at the top dose activity change, negative = inhibition, actives largely listed as inhibitors; 0.63% of 310,000 active; AID 720579, 2013; calls by dose curve; tested in A549 cells; also: % is scaled to controls: 0 for no effect and ±100 for the full control effect; nearly all actives have a fitted effect of over 35% in size
AmpC inh no detg: qHTS Inhibitors of AmpC Beta-Lactamase (assay without detergent). P00811. Potency, µM (titrated, usually from 57.1 µM), for inactives: top-dose activity change, negative = inhibition, most hits filed as inhibitors. AmpC nitrocefin hydrolysis, absorbance 480 nm, 0.0001% Triton. 0.52% of 330,000 active. AID 485341, 2010;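 also: plate controls were no compound for no effect and no enzyme for full effect; nearly all actives have a fitted effect of over 20% in size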
Target sequence (P00811 whole entry, looked up): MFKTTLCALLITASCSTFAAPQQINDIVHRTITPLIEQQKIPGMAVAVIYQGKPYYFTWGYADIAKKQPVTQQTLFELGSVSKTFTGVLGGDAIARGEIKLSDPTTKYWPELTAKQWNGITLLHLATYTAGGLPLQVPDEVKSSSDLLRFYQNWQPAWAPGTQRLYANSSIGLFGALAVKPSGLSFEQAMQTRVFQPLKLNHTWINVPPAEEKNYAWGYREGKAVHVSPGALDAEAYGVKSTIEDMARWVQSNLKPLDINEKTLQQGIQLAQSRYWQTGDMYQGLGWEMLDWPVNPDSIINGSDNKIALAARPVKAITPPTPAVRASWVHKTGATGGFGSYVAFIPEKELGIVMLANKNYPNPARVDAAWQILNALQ
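AmpC (5.3 nM in the dispensed reagent) in 20 mM phosphate pH 7.0 with 0.01% (detergent screen) or 0.0001% Triton X-100 was preincubated with compounds for 15 min at room temperature. Nitrocefin was then added from an 800 uM solution, and hydrolysis was followed at 480 nm.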
AmpC detergent: qHTS Inhibitors of AmpC Beta-Lactamase (assay with detergent). P00811. AmpC hydrolysis of nitrocefin, absorbance 480 nm, 0.01% Triton. Potency, µM (top dose mostly 114 µM), without a hit: at the top dose activity change, negative = inhibition, hits mostly inhibitors. 0.041% of 370,000 active. AID 485294, 2010;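 also: 0% = no-compound wells and -100% = no-enzyme wells; nearly all actives have a fitted effect of over 25% in size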
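AmpC (5.3 nM in the dispensed reagent) in 20 mM phosphate pH 7.0 with 0.01% (detergent screen) or 0.0001% Triton X-100 was preincubated with compounds for 15 min at room temperature. Nitrocefin was then added from an 800 uM solution, and hydrolysis was followed at 480 nm.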
VACV Venus inh: qHTS for Stage-Specific Inhibitors of Vaccinia Orthopoxvirus: Venus Reporter Primary qHTS. Vaccinia virus Venus reporter expression, fluorescence. Potency, µM (highest dose often 36.5 µM), inactives show at the top dose activity change, negative = inhibition, hits mostly inhibitors. 0.46% of 330,000 active; calls by dose curve; tested in A549 cells; also: % is scaled to controls: 0 for no effect and ±100 for the full control effect; nearly all actives have a fitted effect of over 30% in size
SARS PLpro yeast: qHTS of Yeast-based Assay for SARS-CoV PLP | S. cerevisiae expressing SARS-CoV PLpro, growth rescue | Potency, µM (titrated, usually from 32.9 µM), without a hit: at the highest dose activity, positive = growth rescue, usual class: activators | 0.19% of 330,000 active; calls by dose curve; also: 0% is about no effect; nearly all actives have a fitted effect of over 55% in size
* marks the source's active call; other numbers are inactive results; i = inactive; ? = inconclusive; nt = no result shown. Unless noted, calls follow the shape of the dose curve; as a rule, active = well fitted curve in the direction sought with a large enough effect; inconclusive = small, poorly fitted or top-dose-only effect, or another doubt; inactive = no such curve, though single readings can be large; an effect the other way counts as inactive or inconclusive. Potency is read from the fitted curve at half-maximal effect.

SMILES	AMA1-RON2 inh	Vaccinia mCherry	AmpC inh no detg	AmpC detergent	VACV Venus inh	SARS PLpro yeast
CCN(CC)CC(=O)c1c(C)n(C)c2ccc(OC)cc12	nt	-5%	nt	nt	-12%	nt
CN(C)c1nc2cc(Cl)ccc2cc1CN(Cc1ccc2c(c1)OCO2)C(=O)c1ccoc1	nt	-9%	nt	nt	-2%	nt
COc1ccc(Nc2nc(N)c(C(=O)c3ccc(OC)cc3)s2)cc1	-22%	1.8µM*	-35%	0%	-25%	-1%
CN(C(=O)COC(=O)c1ccccc1OCC(=O)Nc1ccc(Br)cc1)c1ccccc1	nt	-1%	nt	nt	-14%	nt
COC(=O)c1cc(C(=O)N2CCN(c3ccccc3OC)CC2)cc([N+](=O)[O-])c1	13%	2.8µM*	-9%	-14%	-16%	-1%
CS(=O)(=O)Nc1cc(C(=O)N2CCNC(=O)C2)c2c(c1)ncn2CCc1ccccc1	nt	i	nt	nt	0%	nt
NC(COCc1ccccc1)c1csc(Nc2ncccn2)n1 (stereo not drawn)	52%	i	nt	nt	-11%	nt
CCCCOc1ccc(C(=O)NCC(=O)NCCOc2ccccc2)cc1	-5%	-13%	35µM*	?	2%	-2%
Cc1ccc(O)c(CNc2cnc3ccccc3c2)c1	-5%	13µM*	-47%	-7%	-24%	?
Cc1ccc(Nc2nnc(SCC(=O)c3ccc(O)cc3O)s2)cc1	8%	-19%	11µM*	-2%	0%	2%
C1=Nc2ccccc2/C1=C/c1c[nH]c2ccccc12	nt	-17%	nt	nt	21%	nt
O=C(c1cccnc1)C1CCCN(Cc2ccc3c(c2)CN(C(=O)c2cnccn2)CCO3)C1 (stereo not drawn)	nt	-4%	nt	nt	3%	nt
COC(CN(C(=O)CCl)C(C(=O)NC1CCCCC1)c1ccccc1C)OC (stereo not drawn)	-3%	13µM*	-37%	-6%	11µM*	-13%
COC(=O)c1ccccc1CSc1nsc(/C=C/N(C)C)c1C#N	0%	nt	28µM*	-1%	nt	2%
COc1cc(C2c3sc(=O)[nH]c3SC3C(=O)N(c4ccc(Br)cc4)C(=O)C32)ccc1O (stereo not drawn)	51%	i	10µM*	1%	3%	2%
COC(=O)[C@@H]1CCCN1Cc1ccc2c(c1)CN(Cc1ccc3c(c1)CCO3)CCO2	nt	-6%	nt	nt	0%	nt
COc1cccc(C2CC(c3ccc(F)cc3)Nc3nc(N)nn32)c1 (stereo not drawn)	-4%	nt	40µM*	-12%	nt	1%
Cc1ccc(CNc2nc(CN3CCSCC3)nc3ccccc23)o1	nt	-18%	nt	nt	-8%	nt
CN1CCCN(C(=O)[C@@H]2C[C@@H](Sc3nc4ccccc4[nH]3)CN2Cc2ccc(OC(F)(F)F)cc2)CC1	nt	-24%	nt	nt	-9%	nt
COc1ccccc1C1CN(CC(=O)N2CCC(C(O)c3ccccn3)CC2)Cc2ccccc2O1 (stereo not drawn)	nt	-23%	nt	nt	-15%	nt
COc1ccc(C(c2c(C)[nH]n(C(N)=S)c2=O)C(C#N)C#N)cc1 (stereo not drawn)	-22%	-14%	-18%	1%	-6%	-11%
S=C(Nc1cccc(Cl)c1)NC1CCCCC1	14%	-7%	-37%	0%	?	?
CC(C)Oc1ccc(Br)cc1/C=N\NC(N)=S	22%	5.6µM*	-30%	-3%	7.9µM*	15%
CC1(C)CCC(=NNC(N)=S)CC1	3%	11µM*	nt	nt	?	nt
CC(=NNc1nc2ccccc2s1)c1ccncn1	-11%	2.8µM*	nt	nt	?	nt
SMILES	AMA1-RON2 inh	Vaccinia mCherry	AmpC inh no detg	AmpC detergent	VACV Venus inh	SARS PLpro yeast
CCOc1ccccc1NC(c1nnc(-c2ccccc2)o1)c1ccc(F)cc1Cl (stereo not drawn)	nt	1%	nt	-2%	-3%	nt
COc1ccc(OC)c(S(=O)(=O)Nc2ccc(-c3ccc4nncn4n3)cc2)c1	0%	8.9µM*	-6%	-16%	10µM*	-3%
Cc1ccc(-c2ccc(/C=N/NC(=S)Nc3ccccc3)o2)cc1[N+](=O)[O-]	11%	nt	3.5µM*	-6%	nt	22%
CCc1ccccc1N1C(=O)N(CC(=O)c2ccc(Cl)cc2)c2ccccc2S1(=O)=O	nt	6%	nt	10%	-7%	nt
Nc1nc(Sc2ccc([N+](=O)[O-])c3nonc23)c2[nH]cnc2n1	?	?	nt	nt	141%	nt
Cc1[nH]n(-c2ncc(-c3ccc(Cl)cc3)s2)c(=O)c1C(c1ccc(Cl)cc1)C(C#N)C#N (stereo not drawn)	24%	i	40µM*	-2%	-11%	-15%
CN(C)S(=O)(=O)c1cccc(NC(=O)COC(=O)c2cccc(S(=O)(=O)N3CCc4ccccc4C3)c2)c1	8%	-1%	-22%	-10%	-6%	15%
CCC(C)NC(=O)c1ccc2c(c1)N=C(C)c1cc(C)ccc1S2 (stereo not drawn)	nt	-23%	nt	-4%	-20%	nt
COc1ccccc1NC(=O)Nc1ccc2c(c1)CCC2	-1%	nt	10µM*	-2%	nt	18%
COc1ccc(-c2nc(C#N)c(NCc3ccc(F)cc3)o2)cc1OC	-3%	nt	0%	?	13µM*	4%
CNCc1ccccc1Sc1cccc(O)c1	-2%	-18%	-15%	-17%	-21%	4%
Cc1ccc(-c2ccnc(-n3ncc(C(=O)N4CCCCC4c4cccnc4)c3C3CC3)n2)o1 (stereo not drawn)	nt	-7%	nt	nt	?	nt
O=S(=O)(Nc1ccc(-c2ccc3nncn3n2)cc1)c1cc(F)ccc1F	-6%	?	78%	-15%	-11%	0%
COc1c(Cl)cc(Cl)cc1/C=C/C(=O)c1ccc(NC(=O)c2cccs2)cc1	-8%	11µM*	?	?	10µM*	1%
NNC(=O)c1[nH]c2ccccc2c1-c1ccccc1	77%	-13%	6.3µM*	-10%	?	0%
CCN(CCNC(=O)C1CCN(Cc2nc(-c3ccc(Cl)cc3)oc2C)CC1)c1ccccc1	?	13µM*	160%	1%	?	-3%
CCOC(=O)c1c(NC(=O)CSc2cn(CCNC(=O)c3ccccc3OC)c3ccccc23)sc2c1CCC2	nt	-20%	nt	8%	-13%	nt
Cc1ccc(C)c(NC(=O)CSc2n[nH]c(-c3ccccn3)n2)c1	-38%	7.9µM*	-25%	-9%	?	2%
